Results as given in article PMC4336329 (PLoS ONE, 2015).
The campaign covered roughly 310,000 compounds. About 14,000 (4.5%) showed an effect of 50% or more. The effect is printed as a negative number. Many of the other results were omitted from the sample, so strong results are more common in it than they were.

The molecules below were run against human ether-à-go-go-related gene (hERG) potassium channel (human, UniProt Q12809) (assay: primary screen, population patch clamp on CHO cells stably expressing hERG; higher = less effect of the substance).
Sequence of human ether-à-go-go-related gene (hERG) potassium channel (Q12809 whole entry, looked up): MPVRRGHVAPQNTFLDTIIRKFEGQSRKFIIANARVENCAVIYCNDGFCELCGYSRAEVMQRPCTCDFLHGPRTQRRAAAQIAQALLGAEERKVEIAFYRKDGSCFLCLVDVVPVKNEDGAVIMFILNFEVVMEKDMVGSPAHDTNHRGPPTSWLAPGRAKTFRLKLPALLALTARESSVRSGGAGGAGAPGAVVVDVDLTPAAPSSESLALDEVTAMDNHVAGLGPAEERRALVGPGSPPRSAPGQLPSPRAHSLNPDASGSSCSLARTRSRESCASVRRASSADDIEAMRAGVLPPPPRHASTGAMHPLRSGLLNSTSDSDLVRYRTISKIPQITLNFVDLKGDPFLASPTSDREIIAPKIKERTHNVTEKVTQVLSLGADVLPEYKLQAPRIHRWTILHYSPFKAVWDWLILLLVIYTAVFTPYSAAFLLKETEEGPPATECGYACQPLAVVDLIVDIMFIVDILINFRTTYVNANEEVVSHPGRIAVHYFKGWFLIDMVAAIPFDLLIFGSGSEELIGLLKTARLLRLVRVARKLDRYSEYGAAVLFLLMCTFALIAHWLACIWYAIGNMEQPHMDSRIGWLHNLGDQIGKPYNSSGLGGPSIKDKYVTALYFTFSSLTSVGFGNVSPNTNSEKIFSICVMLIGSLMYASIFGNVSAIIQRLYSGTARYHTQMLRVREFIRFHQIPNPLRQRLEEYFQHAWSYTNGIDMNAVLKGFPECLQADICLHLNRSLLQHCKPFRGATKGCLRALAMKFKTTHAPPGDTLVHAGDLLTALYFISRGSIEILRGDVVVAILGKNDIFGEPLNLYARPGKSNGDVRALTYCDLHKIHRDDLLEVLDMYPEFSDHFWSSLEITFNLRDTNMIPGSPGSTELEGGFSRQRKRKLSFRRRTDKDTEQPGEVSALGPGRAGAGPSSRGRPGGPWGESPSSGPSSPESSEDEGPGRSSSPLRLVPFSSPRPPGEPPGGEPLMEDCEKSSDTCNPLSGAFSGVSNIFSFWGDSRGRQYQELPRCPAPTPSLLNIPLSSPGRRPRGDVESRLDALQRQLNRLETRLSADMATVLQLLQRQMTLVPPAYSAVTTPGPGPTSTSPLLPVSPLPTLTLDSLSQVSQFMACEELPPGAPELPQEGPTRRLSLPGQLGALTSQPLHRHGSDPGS
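Note: peak tail current of the secondary pulse compared with the same well before compound.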

Point of comparison: `O=C(c1ccc(N2CCOCC2)c([N+](=O)[O-])c1)N1CCN(S(=O)(=O)c2cccs2)CC1`, “hERG current change (%, negative = inhibition) at 10uM” value -47.3%. Against it:
- O=C(CN1CCN(S(=O)(=O)c2cc(Cl)ccc2Cl)CC1)Nc1ccc2c(c1)OCCO2 — higher, -23.2%
- O=C(CC(c1ccccc1)c1cc(Cl)ccc1O)N1CCOCC1 (stereo not shown) — higher, -15.1%
- CCc1ccc(S(=O)(=O)N/N=C\c2ccc3c(c2)OCO3)cc1 — higher, 9.85%
- CCCN(CC(=O)Nc1ccc(F)c(F)c1F)C(=O)c1ccc(N2CCCC2=O)cc1 — higher, -4.37%
- C=CCOc1ccccc1/C=N/NC(=O)c1ccc(Cl)cc1Cl — higher, -6.98%
- O=C(CC1C(=O)NCCN1CC1CCCCC1)NCc1ccccc1Cl (stereo not shown) — higher, -5.9%
- Cc1nc(-c2cccc(S(=O)(=O)N3CCCC(C)C3)c2)cs1 (stereo not shown) — higher, -9.76%
- O=C(c1ccc(N2CCCC2)c([N+](=O)[O-])c1)N1CCN(c2ccccn2)CC1 — higher, -21.8%
- O=C(c1ccc(N2CCCCC2)c([N+](=O)[O-])c1)N1CCN(c2ccccn2)CC1 — lower, -66.8%
- CC(=O)N1CCN(c2ccc(S(C)(=O)=O)cc2[N+](=O)[O-])CC1 — higher, -12.7%
- CN1CCN(c2ccc(S(=O)(=O)N3CCCCC3)cc2[N+](=O)[O-])CC1 — lower, -48%
- Cc1ccc(C(=O)N2CCN(c3ccccn3)CC2)cc1[N+](=O)[O-] — higher, 9.02%
- CS(=O)(=O)c1ccc(N2CCN(S(=O)(=O)c3cccs3)CC2)c([N+](=O)[O-])c1 — lower, -67.1%
- CS(=O)(=O)c1ccc(N2CCN(c3ccccn3)CC2)c([N+](=O)[O-])c1 — lower, -55%
- CN1CCN(c2ccc(S(C)(=O)=O)cc2[N+](=O)[O-])CC1 — higher, -2.78%
- CCOC(=O)c1cnn(-c2sc(C(=O)OCC)c(C)c2C(=O)OCC)c1N — higher, 16.4%
- O=C(NC1CCCCC1)c1ccc2snnc2c1 — higher, 12.8%
- NS(=O)(=O)c1ccc(CCNC(=O)CCCCCn2c(=S)[nH]c3ccc(Br)cc3c2=O)cc1 — higher, 9.32%
- O=C(O)c1ccc(-n2nnnc2SCc2cccc(Br)c2)cc1 — higher, 13.2%
- COc1ccc(/C=C/C(=O)NC(=S)Nc2ccc(N3CCN(C(C)=O)CC3)cc2)cc1 — higher, 12.2%
- COC(=O)C1=C(c2cccc(OCc3ccccc3)c2)C[C@@H]2CC[C@H]1N2C(=O)NNCc1ccccc1 — higher, 10.8%
- CC1CC(C)CN(C(=O)Cn2cc(C=O)c3ccccc32)C1 (stereo not shown) — higher, -4.11%
- Cc1nn(C)c(C(=O)NNC(=S)NCc2ccco2)c1Cl — higher, 7.69%
- O=c1cc2c(nn1Cc1ccc(Cl)cc1)-c1ccccc1CC2 — higher, -13.6%
- O=c1cc2c(nn1Cc1ccccc1)-c1ccccc1CC2 — higher, -17.6%
- O=c1cc2c(nn1Cc1ccc(F)cc1)-c1ccccc1CC2 — lower, -61.3%
- C#Cc1ccc([C@H]2C=C(C(=O)O)O[C@@H](OCc3ccc(CO)cc3)C2)cc1 — higher, 9.26%
- Clc1ccccc1OCCCCn1ccnc1 — higher, -2.93%
- O=C(O)CN1C(=O)/C(=C\c2ccccc2OCc2ccc(Cl)cc2)SC1=S — higher, 15.3%
- Cc1ccc(C2C(C(=O)c3cc4ccccc4o3)=C(O)C(=O)N2c2cc(C)on2)cc1 (stereo not shown) — higher, 19.3%
- CCOc1ccc2nc(SCC(=O)Nc3ccc4[nH]c(=O)[nH]c4c3)[nH]c2c1 — higher, 27%
- Cc1ccc2nc(COc3ccc(N(C)S(=O)(=O)c4ccccc4)cc3)cc(=O)n2c1 — lower, -56%
- COc1cccc(COc2ccc(N(C)S(=O)(=O)c3ccccc3)cc2)c1 — higher, 3.08%
- Cc1ccc2nc(COc3ccc(Cl)cc3)cc(=O)n2c1 — higher, 15%
- O=C(/C(Cl)=C/Nc1ccc(Br)cn1)C(F)(F)F — higher, 12.7%
- Cc1cc(NC(=O)CN2C(=O)CC(c3ccco3)Sc3ccccc32)no1 (stereo not shown) — lower, -61.8%
- O=C(CN1C(=O)CC(c2ccco2)Sc2ccccc21)Nc1ccc2c(c1)OCCO2 (stereo not shown) — higher, -6.73%
- O=C(CN1C(=O)CC(c2ccco2)Sc2ccccc21)Nc1ccccc1F (stereo not shown) — higher, -39.3%
- Oc1cccc(C=NCc2ccccc2)c1 — higher, 8.22%
- O=C(c1ccc(Cl)cc1)N1CCN(C(=O)C2CCCCC2)CC1 — higher, -2.89%
- Cc1cc(C)n(-c2nc(C)nc(N)n2)n1 — higher, 10.3%
- CC(C)Oc1cccc(C(=O)C2CCCN(Cc3ccc4nonc4c3)C2)c1 (stereo not shown) — higher, -1.53%
